Of roughly 6,500 targets only a part is listed; those with a hit were picked by preference. About 2% of all pairs of compound and target were hits.
Each target was assayed with COC(=O)C#Cc1ccccc1 [methyl 3-phenylpropiolate] (assay: log2 ratio of iodoacetamide-alkyne labeling of the cysteine site, DMSO over compound (competition); higher = stronger covalent engagement of the cysteine by the compound, active = 1 or more). Details: 500 µM; treatment time 1 h; system: HEK293T cell lysate.
Summary of the method: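 Three replicates, each with duplicate channels, were prepared from HEK293T lysate (2 mg/mL) treated with vehicle or electrophile at 500 µM for 1 h at ambient temperature. Iodoacetamide alkyne was then applied for 1 h, and samples were clicked to sCIP-TMT reagents, pooled, trypsin-digested overnight at 37 °C, enriched on streptavidin, acid-eluted and analysed on Orbitrap Eclipse LC-MS/MS with FAIMS, with FragPipe quantification. The log2 competition ratio per cysteine is the mean control-channel divided by the mean compound-channel reporter intensity. Cysteines quantified in only one replicate were left out.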

Sequence of UniProt Q15436 (Q15436 whole entry, looked up): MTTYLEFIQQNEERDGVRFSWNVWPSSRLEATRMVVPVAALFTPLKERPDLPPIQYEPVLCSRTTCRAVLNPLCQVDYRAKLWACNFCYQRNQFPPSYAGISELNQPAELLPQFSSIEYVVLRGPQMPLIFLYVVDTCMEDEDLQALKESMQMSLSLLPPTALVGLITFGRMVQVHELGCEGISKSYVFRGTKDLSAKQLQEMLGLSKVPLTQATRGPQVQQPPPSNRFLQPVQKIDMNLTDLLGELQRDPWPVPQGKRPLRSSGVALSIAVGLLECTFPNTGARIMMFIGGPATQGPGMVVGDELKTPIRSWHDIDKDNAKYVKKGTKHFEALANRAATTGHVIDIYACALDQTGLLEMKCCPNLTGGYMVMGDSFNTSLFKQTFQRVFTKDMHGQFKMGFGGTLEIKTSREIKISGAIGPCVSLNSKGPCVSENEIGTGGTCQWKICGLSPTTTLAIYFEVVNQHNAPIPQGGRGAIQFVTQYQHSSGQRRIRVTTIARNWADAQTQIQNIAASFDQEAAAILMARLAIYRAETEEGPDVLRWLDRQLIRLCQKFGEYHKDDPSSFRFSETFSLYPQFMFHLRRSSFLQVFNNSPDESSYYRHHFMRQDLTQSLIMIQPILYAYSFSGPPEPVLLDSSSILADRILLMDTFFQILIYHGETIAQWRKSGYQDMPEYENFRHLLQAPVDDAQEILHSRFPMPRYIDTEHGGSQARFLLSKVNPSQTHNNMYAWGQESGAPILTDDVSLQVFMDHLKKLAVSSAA
Sequence of UniProt P56192 (P56192 whole entry, looked up): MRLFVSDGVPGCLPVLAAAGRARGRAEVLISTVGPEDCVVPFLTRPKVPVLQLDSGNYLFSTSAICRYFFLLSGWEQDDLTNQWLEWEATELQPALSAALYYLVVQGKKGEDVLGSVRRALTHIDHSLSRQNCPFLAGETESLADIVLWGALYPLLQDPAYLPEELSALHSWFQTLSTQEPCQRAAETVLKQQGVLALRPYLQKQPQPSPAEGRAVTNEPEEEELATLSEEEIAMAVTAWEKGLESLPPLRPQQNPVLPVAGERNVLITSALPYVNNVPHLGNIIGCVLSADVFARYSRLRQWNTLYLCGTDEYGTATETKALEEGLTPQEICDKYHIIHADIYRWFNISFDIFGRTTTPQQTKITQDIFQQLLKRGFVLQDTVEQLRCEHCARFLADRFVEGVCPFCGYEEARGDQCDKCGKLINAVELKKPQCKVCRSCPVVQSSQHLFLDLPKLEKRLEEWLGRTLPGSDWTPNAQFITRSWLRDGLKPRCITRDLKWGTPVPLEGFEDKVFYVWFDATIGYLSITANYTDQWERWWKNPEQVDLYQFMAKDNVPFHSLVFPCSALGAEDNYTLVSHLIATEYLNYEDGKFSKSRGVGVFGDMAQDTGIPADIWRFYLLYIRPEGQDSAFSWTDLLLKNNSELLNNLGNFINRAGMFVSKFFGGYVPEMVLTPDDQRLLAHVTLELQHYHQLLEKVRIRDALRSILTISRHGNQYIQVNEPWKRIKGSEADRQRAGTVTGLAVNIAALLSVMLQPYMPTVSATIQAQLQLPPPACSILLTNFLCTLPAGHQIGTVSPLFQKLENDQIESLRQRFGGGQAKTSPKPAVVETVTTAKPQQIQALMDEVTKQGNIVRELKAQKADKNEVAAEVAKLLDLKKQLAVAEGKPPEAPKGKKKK
Sequence of UniProt P52732 (P52732 whole entry, looked up): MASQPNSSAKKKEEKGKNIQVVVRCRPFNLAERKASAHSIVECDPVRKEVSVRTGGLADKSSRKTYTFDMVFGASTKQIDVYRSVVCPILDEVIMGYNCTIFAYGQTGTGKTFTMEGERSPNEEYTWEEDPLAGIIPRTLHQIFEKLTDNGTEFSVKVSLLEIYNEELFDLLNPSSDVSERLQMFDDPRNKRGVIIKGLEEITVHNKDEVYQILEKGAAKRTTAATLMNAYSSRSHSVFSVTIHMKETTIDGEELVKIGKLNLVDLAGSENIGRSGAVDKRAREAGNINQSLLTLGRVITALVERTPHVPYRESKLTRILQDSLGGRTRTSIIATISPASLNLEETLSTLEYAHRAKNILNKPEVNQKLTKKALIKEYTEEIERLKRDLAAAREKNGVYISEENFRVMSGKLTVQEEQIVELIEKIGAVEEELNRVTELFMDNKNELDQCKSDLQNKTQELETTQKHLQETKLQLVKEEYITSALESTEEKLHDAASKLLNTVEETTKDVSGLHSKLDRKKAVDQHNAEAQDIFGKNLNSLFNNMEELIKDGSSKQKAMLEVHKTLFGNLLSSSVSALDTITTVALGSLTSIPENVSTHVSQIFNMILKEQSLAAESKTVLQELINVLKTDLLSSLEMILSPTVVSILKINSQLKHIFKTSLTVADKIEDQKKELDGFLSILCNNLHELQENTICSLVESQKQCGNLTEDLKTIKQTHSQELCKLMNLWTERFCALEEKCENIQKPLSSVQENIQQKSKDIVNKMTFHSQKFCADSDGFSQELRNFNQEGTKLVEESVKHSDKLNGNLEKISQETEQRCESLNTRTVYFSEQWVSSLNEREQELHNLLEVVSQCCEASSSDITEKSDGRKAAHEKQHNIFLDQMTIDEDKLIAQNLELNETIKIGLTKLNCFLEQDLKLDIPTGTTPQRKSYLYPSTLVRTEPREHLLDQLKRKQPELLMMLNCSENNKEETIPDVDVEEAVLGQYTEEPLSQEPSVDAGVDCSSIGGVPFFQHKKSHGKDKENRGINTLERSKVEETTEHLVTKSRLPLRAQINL
Sequence of UniProt P53597 (P53597 whole entry, looked up): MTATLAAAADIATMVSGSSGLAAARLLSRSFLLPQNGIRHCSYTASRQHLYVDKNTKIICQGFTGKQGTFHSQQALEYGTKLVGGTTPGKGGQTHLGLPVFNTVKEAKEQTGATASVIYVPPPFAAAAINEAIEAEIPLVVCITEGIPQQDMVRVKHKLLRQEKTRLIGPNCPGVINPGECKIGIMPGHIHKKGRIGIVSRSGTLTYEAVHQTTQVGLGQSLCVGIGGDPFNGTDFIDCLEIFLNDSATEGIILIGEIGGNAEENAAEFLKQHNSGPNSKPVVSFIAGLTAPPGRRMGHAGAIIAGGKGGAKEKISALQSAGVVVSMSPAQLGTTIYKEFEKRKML
Sequence of UniProt P55265 (P55265 whole entry, looked up): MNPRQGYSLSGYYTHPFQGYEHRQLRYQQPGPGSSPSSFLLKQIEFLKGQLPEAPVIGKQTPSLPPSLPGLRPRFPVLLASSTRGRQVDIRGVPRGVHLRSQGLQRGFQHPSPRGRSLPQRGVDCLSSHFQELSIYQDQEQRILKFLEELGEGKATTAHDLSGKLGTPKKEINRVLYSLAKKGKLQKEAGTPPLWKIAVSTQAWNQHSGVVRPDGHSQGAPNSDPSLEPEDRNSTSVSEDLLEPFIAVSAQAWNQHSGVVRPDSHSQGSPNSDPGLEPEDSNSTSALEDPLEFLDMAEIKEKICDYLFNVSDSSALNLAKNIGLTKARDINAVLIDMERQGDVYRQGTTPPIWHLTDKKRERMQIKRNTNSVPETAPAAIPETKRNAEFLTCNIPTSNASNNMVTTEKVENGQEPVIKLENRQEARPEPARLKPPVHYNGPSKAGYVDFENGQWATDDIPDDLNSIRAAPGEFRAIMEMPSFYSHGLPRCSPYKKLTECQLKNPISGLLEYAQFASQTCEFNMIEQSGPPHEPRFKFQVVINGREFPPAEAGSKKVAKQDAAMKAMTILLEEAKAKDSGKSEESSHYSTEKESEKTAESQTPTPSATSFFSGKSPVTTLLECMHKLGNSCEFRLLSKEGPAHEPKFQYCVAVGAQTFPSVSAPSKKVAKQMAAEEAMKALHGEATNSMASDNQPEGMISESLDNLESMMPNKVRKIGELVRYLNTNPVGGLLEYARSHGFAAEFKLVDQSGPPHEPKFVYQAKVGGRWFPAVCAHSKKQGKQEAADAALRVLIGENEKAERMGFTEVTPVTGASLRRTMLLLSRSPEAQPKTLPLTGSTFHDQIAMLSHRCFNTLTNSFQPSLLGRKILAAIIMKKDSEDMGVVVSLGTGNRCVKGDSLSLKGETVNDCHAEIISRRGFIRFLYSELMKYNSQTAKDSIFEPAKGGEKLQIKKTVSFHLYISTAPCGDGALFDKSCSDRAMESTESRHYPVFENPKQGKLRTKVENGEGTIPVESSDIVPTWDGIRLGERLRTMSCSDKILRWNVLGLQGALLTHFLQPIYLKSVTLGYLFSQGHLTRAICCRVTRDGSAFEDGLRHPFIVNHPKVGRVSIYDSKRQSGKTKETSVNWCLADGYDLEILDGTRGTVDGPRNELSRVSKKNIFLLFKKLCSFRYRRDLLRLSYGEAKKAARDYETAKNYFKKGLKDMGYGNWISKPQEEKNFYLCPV
Sequence of UniProt Q12834 (Q12834 whole entry): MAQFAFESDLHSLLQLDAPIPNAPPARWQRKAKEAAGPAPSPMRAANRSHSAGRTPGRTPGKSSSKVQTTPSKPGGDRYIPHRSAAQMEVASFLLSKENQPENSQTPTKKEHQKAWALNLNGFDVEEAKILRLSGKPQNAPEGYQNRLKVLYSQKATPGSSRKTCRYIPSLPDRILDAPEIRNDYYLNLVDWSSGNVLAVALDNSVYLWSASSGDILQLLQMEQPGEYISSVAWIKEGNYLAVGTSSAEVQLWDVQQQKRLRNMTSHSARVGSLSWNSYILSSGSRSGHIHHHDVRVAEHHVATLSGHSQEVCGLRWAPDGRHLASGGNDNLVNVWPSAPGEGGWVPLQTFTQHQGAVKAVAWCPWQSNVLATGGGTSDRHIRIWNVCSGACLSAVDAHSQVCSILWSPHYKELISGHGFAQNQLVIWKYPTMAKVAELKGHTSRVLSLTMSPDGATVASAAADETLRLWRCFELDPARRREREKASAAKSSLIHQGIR

Row | Target | log2 ratio of iodoacetamide-alkyne labeling
1 | NUMA1 C961 (UniProt Q14980) | 1.55 (active)
2 | UniProt Q5H9R7_C467 | 0.103 (inactive)
3 | SEC23A C432 (UniProt Q15436) | 0.163 (inactive)
4 | KIF11 C450 (UniProt P52732) | 0.0207 (inactive)
5 | YARS C250 (UniProt P54577) | 0.0441 (inactive)
6 | DIP2A C6 (UniProt Q14689) | 1.75 (active)
7 | AKAP12 C1139 (UniProt Q02952) | 0.521 (inactive)
8 | TLE3 C528 (UniProt Q04726) | 1.34 (active)
9 | EXOSC7 C85 (UniProt Q15024) | -0.0747 (inactive)
10 | UniProt P61978_C184 | 0.0026 (inactive)
11 | UniProt P68431_C111 | 0.142 (inactive)
12 | CDC20 C364 (UniProt Q12834) | 1.22 (active)
13 | NUMA1 C375 (UniProt Q14980) | -0.109 (inactive)
14 | KIF23 C42 (UniProt Q02241) | 0.234 (inactive)
15 | UniProt P78527_C1904 | 0.286 (inactive)
16 | ADAR C392 (UniProt P55265) | 0.693 (inactive)
17 | UniProt P84103_C6 | 0.422 (inactive)
18 | NOTCH2 C1357 (UniProt Q04721) | 1.55 (active)
19 | SUCLG1 C172 (UniProt P53597) | 1.72 (active)
20 | SPECC1 C740 (UniProt Q5M775) | -0.0117 (inactive)
21 | NCAPH C316 (UniProt Q15003) | -0.0371 (inactive)
22 | MARS C38 (UniProt P56192) | 0.14 (inactive)
23 | RRP12 C31 (UniProt Q5JTH9) | 1.26 (active)
